These results are taken from PubChem BioAssay (NCI).

Molecules are shown by their SMILES. This is part of a sample that, as a whole, favours compounds with a hit. Of some 83,000 tested, about 20% had one in any assay.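 Activity criterion: percent growth below 10, measured after cells in 96-well plates were exposed to a single compound concentration for 48 hours.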 Calls of active or inactive are those of the source.

In the assay the test system is HCT-15 colon. Put plainly: NCI-60 one-dose screen, 48 h (100 = growth as untreated, 0 = no growth, -100 = all killed). As to conditions: 10 µM unless noted.
On to `COc1ccc(C2=CC(c3cc(OC)c(OC)c(OC)c3)NC(=O)N2)cc1OC` (centres undefined), for which the growth was 27.5% (inactive).

As for `O=C(CCl)N(C1CCCCC1)C1CCCCC1`, the growth is 98.4% (inactive).

Consider `CNC(=S)NNC(=O)C1CC1`, for which the growth is 105% (inactive).

On to `COc1ccc(/C=C(\C#N)c2cc(OC)c3c(c2)OCO3)cc1`, for which the growth is 15.7% (inactive).

As for `Cc1ccc2nc(Cl)cc(=O)n2c1`, the growth was 102% (inactive).

Turning to `O=c1cc(Cc2ccc([N+](=O)[O-])cc2)[nH]c(=O)[nH]1`, the growth is 96.6% (inactive).

Regarding `CC1=C(C#N)C(=O)NC(C)C1` (centres undefined), the growth was 101% (inactive).

On to `CNc1ccc(Br)c2c1C(=O)c1ccccc1C2=O`, for which the growth is 98.2% (inactive).

On to `Cc1ccc(S(=O)(=O)C2=C3C(=C(c4ccccc4)c4ccccc43)CN(S(=O)(=O)c3ccc(C)cc3)C2)cc1`, for which the growth is 39% (inactive).

As to `C=C(C)[C@@H]1C[C@@H]2Cc3cc(F)ccc3N1O2`, the growth was 92.9% (inactive).

Take `NC(N)=Nc1nc2ccccc2o1`: the growth was 105% (inactive).

On to `CC(C)(C)OC(=O)NC(CSCc1ccccc1)C(=O)ON1C(=O)CCC1=O` (centres undefined), for which the growth is 103% (inactive).

With `COc1ccc(CN2CCc3c(Sc4ccccc4)nc(N)nc3C2=O)c(OC)c1`, the growth was 66.8% (inactive).

Take `COc1cc(/C=C/C(=O)c2ccc(Nc3ncnc4cc(OC)c(OC)cc34)cc2)cc(OC)c1`: the growth is 97.8% (inactive).

For `S=C1CC(=S)NC(=S)N1`, the growth was 116% (inactive).

Consider `COc1ccc2c(c1)[nH]c(=O)c1c3cccc(F)c3cn21`, for which the growth is 9.78% (active).

As to `NC1=NN(O)C2=CC([N+](=O)[O-])C=CC2=N1` (centres undefined), the growth was 101% (inactive).

In the case of `C=C[C@@H]1C[C@@H]2Cc3cc(Cl)ccc3N1O2`, the growth was 97.7% (inactive).

Turning to `CN(C)CCCC(C#N)c1ccccc1` (centres undefined), the growth is 103% (inactive).

Regarding `C=C1CCC2C3(C)COC(c4ccc(N(C)C)cc4)OC3CCC2(C)C1C/C=C1/C(=O)OCC1O` (centres undefined), the growth is 57.6% (inactive).

For `COc1ccc(-c2cn(-c3cccc(C(=O)/C=C/c4cc(OC)c(OC)c(OC)c4)c3)c(=O)[nH]2)cc1OC`, the growth is 82.1% (inactive).

Regarding `C=C[C@@H]1C[C@@H]2Cc3cc(F)ccc3N1O2`, the growth is 104% (inactive).

As for `COc1ccc2c(c1)cn1c3ccc(OC)cc3[nH]c(=O)c21`, the growth is -84.4% (active).

For the compound `C=C[C@@H]1C[C@H](O)Cc2ccccc2N1`, the growth was 103% (inactive).

As to `NC(=S)N/N=C1\CCCC(C(F)(F)F)C1` (centres undefined), the growth is 90.5% (inactive).

Regarding `Cn1c(=O)c2[nH]c(C3CC=CCC3)nc2n(C)c1=O` (centres undefined), the growth was 106% (inactive).

`N#C/C(=C1C=C/C(=N/O)C(Cl)=C/1)c1ccc(Cl)cc1`: the growth is 83% (inactive).

As to `COc1ccc(C(=O)n2nc(/C=C/c3ccc(O)c(OC)c3)cc2/C=C/c2ccc(O)c(OC)c2)cc1`, the growth was 5.59% (active).

As to `C=C[C@@H]1C[C@H](O)Cc2c(C)cc(C)cc2N1`, the growth is 101% (inactive).

On to `Cn1ncc2c(Sc3ccc(Cl)cc3)ncnc21`, for which the growth is 97% (inactive).

Regarding `COc1cc(/C=C/c2cc(/C=C/c3ccc(O)c(OC)c3)n(C(N)=O)n2)ccc1O`, the growth was 4.33% (active).

For the compound `CO[C@H]1NC(=O)N(S(=O)(=O)c2ccc(Cl)cc2)[C@@H]1OC`, the growth was 102% (inactive).

As for `COc1ccc2[nH]c(=O)c3c4ccccc4cn3c2c1`, the growth is 9.19% (active).

Turning to `Nc1ncnc2c1c(-c1ccc(Oc3ccccc3)cc1)nn2C[C@@H]1SSC[C@@H]1O`, the growth is 64.6% (inactive).

With `C[n+]1c(/C=C/c2c(O)ccc3ccccc23)ccc2ccccc21`, the growth is 21.6% (inactive).

Take `Cc1ccc(S(=O)(=O)n2cc(C(=O)C(=O)N3CCOCC3)c3ccccc32)cc1`: the growth is 96.6% (inactive).

For `COc1ccc2c(c1)[nH]c(=O)c1c3cc(OC)ccc3cn21`, the growth is 4.49% (active).

`C=C[C@@H]1C[C@@H]2Cc3c(C)cc(C)cc3N1O2`: the growth was 101% (inactive).

On to `C=C[C@@H]1C[C@H](O)Cc2cc(F)ccc2N1`, for which the growth was 96.4% (inactive).
